The results in this text go back to PubChem BioAssay AID588358 (NMMLSC, 2011).

Molecules are shown by their SMILES. The whole screen tested about 310,000 compounds, of which about 1,500 (0.48%) were called active. What follows is part of a selection rich in actives, with near analogues and random picks from the rest. Values without a mark were called inactive.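 Rule for the calls: active = binding more than 3 SD below its plate's average and above zero; inconclusive = below that plate limit but binding exactly zero; inactive = the rest.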

The experiment deals with Desmoglein-3 (Homo sapiens) (UniProt P32926). Description: inhibitors of pemphigus antibody binding to DSG3, primary screen, biochemical, bead-based, flow cytometry, scFv-GFP (AID 588358).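 Note: hits lower antibody fragment binding to DSG3.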 Particulars: DSG3-coupled beads, scFv-anti-DSG3-GFP binding, at 10 µM, hits give low values.
Sequence of Desmoglein-3 (Homo sapiens) (P32926 whole entry, looked up, the tested form may be a part): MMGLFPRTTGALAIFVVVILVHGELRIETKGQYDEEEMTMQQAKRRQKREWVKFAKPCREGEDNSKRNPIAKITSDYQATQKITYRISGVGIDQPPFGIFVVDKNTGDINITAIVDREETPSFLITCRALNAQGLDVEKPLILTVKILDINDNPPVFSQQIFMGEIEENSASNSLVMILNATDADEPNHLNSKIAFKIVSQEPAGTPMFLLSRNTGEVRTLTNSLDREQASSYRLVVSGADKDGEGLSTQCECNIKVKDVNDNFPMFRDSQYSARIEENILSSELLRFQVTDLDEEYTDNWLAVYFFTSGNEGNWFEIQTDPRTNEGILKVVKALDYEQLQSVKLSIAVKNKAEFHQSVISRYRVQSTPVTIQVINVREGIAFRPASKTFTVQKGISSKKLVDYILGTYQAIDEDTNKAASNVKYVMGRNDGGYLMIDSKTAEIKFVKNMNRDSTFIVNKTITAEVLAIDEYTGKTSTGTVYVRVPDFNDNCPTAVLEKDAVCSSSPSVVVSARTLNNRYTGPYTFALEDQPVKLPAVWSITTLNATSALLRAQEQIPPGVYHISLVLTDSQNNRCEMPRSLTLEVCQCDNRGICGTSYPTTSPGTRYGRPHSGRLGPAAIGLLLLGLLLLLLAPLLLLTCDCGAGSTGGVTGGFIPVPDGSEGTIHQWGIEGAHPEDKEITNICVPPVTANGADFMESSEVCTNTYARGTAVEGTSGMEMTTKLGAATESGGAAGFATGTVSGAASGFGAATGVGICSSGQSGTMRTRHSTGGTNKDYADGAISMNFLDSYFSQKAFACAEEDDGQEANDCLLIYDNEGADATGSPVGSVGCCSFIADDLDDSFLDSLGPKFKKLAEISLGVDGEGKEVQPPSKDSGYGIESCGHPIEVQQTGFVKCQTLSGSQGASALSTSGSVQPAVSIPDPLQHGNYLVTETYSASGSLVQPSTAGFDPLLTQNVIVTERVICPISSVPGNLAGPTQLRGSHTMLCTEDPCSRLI
`C=CC1=C(C(=O)O)N2C(=O)[C@@H](NC(=O)/C(=N/OCC(=O)O)c3csc(N)n3)[C@H]2SC1`: the binding (percent of control) is 68.8%.
The figure for `CCOC(=O)C(=Cc1ccccc1)C(=O)c1ccccc1` is 106%; for `COc1ccc(NC(=O)COC(=O)C2COc3ccccc3O2)cc1` (stereo unspecified) it is 100%; for `COc1ccc(-c2nc(CS(=O)CC(=O)NCc3ccccn3)c(C)o2)cc1` (stereo unspecified) it is 17.1% (active).
With `COc1ccc(NC(=O)CN(C)C(=O)c2cc(-c3ccc(C)o3)nc3ccccc23)cc1` the figure was 96.9%.
With `COC(=O)Cn1c(=NC(=O)CSCC(=O)Nc2cc(C)on2)sc2ccccc21` the figure was 82.3%.
For `O=S1(=O)CCN(Cc2ccccc2)CC1`, the binding (percent of control) was 96.1%.
Regarding `CCc1ccc(NC(=O)Cn2nnc(C(=O)NCc3ccc(OC)cc3)c2N)cc1`, the binding (percent of control) was 106%.
As for `CC(=O)Nc1cccc(Nc2nc(-c3cccs3)nc3ccccc23)c1`, the binding (percent of control) was 64.6% (active).
As for `COc1ccccc1C(=O)NC(=S)Nc1ccc(N2CCOCC2)cc1`, the binding (percent of control) was 101%.
In the case of `NC(=O)c1c(NC(=O)c2ccccc2)sc2c1CCCC2`, the binding (percent of control) was 63.6% (active).
With `Cc1ccccc1C#CC1=CC(=O)CC(C)(C)C1` the figure was 97.5%; with `CCOC(=O)c1c(C)[nH]c(C)c1C(=O)COC(=O)/C=C/c1cccc([N+](=O)[O-])c1`, 98.5%; with `C=CCNC(=O)c1cc(-c2ccccc2O)on1`, 79.7% (active).
`COc1ccc(S(=O)(=O)N2CCC(C(=O)NCCC(=O)NCCc3cccc(F)c3)CC2)cc1`: the binding (percent of control) was 99%.
With `CCOC(=O)C1CCN(C(=O)/C=C/c2cc(OC)c(OC)c(OC)c2)CC1`, the binding (percent of control) is 101%.
For the molecule `COc1cccc(NC(=O)CN(C)C(=O)c2cc(Cl)nc3ccccc23)c1`, the binding (percent of control) was 80.8% (active).
As to `COC(=O)c1ccc(/C=N/NC(=O)C(=O)N2CCCCCC2)cc1`, the binding (percent of control) is 102%.
Regarding `CCOC(=O)C(C(=O)c1ccccc1)C(c1ccccc1)c1nccc2ccccc12` (stereo unspecified), the binding (percent of control) is 108%.
With `NS(=O)(=O)c1ccc(NC(=O)COC(=O)CCc2c[nH]c3ccccc23)cc1` the figure was 96.4%; with `O=[N+]([O-])c1ccc(N=NNc2ccc([N+](=O)[O-])cc2)cc1`, 44.4% (active).
The figure for `O=C(Nc1cccnc1Cl)c1cc(-c2ccccc2O)on1` is 92.4%; for `CCN1C(=O)[C@H]2[C@@H](c3ccc(C(F)(F)F)cc3)N[C@]3(CCCN(Cc4ccc(Br)cc4)C3=O)[C@H]2C1=O` it is 111%; for `C/C(=N/NC(=S)Nc1ccccc1)c1ccc2c(c1)OCO2` it is 98.1%.
With `C[C@H](CO)N1C[C@H](C)[C@H](CN(C)C(=O)c2ccncc2)OCc2ccccc2-c2c(n(C)c3ccccc23)C1=O` the figure was 103%.
Consider `Cc1ccc(NC(=O)Cn2sc3ccccc3c2=O)cc1`, for which the binding (percent of control) was 58.5% (active).
For the molecule `COc1cccc(NC(=O)CN(C)C(=O)c2ccccc2CCc2ccccc2)c1`, the binding (percent of control) is 108%.
The figure for `COc1ccc(-c2csc(Cc3nc(O)cs3)n2)cc1` is 8.21% (active); for `COc1ccc(CCNC(=O)CN(c2ccccc2)S(=O)(=O)c2ccccc2)cc1` it is 97.8%.
For the molecule `Cc1ccc(S(=O)(=O)N2C[C@H]3C(=O)C[C@@H](c4cccc5ccccc45)N(S(=O)(=O)c4ccc(C)cc4)[C@H]3C[C@H]2c2ccc(Cl)cc2)cc1`, the binding (percent of control) was 99.7%.
Turning to `Cc1cccc(C(=O)OCC(=O)Nc2sccc2C(N)=O)c1C`, the binding (percent of control) is 104%.
In the case of `CC(C)n1ncc2c(C(=O)N3CCN(Cc4cccs4)CC3)cc(C3CC3)nc21`, the binding (percent of control) is 101%.
Consider `Cc1ccc(S(=O)(=O)N2C[C@H]3n4c(=O)ccc(=O)n4C[C@H](OC(=O)NC4CCCC4)[C@@]3(O)C2)cc1`, for which the binding (percent of control) was 103%.
Consider `COc1ccc(N2C(=O)CC(N3CCC(C(N)=O)CC3)C2=O)cc1` (stereo unspecified), for which the binding (percent of control) was 97.6%.
With `COc1ccc(-n2ncc3c(SCC(=O)NNC(C)=O)ncnc32)cc1` the figure was 102%.
With `COc1ccc(-n2cc(CNC3CCOCC3)c(-c3cccc(F)c3)n2)cc1` the figure was 21.8% (active); with `C[C@H]1NS(=O)(=O)c2cc(Cl)ccc2O[C@@H]1c1ccccc1`, 98.4%; with `Cc1ccc(-c2ccc(C3=CC(=O)CC(C)(C)C3=O)cc2)cc1`, 97.6%.
On to `COc1ccc(/C=C/C(=O)N2CCCC2)cc1OC`, for which the binding (percent of control) is 105%.
As for `COc1cc(C(=O)N2CCOC23CCN(Cc2ccccc2)CC3)cc(OC)c1OC`, the binding (percent of control) was 108%.
Consider `CCOC(=O)c1c(NC(=S)SC)sc(C(=O)N2CCc3ccccc3C2)c1C`, for which the binding (percent of control) is 100%.
On to `Cc1cnc(NC(=O)CSc2nnc(C)s2)s1`, for which the binding (percent of control) is 101%.
With `CC(C)C1CCN(C(=O)C2CCC(=O)N(C3CCCCCC3)C2)CC1` (stereo unspecified) the figure was 101%; with `O=C(c1cccnc1)N(Cc1ccccc1)C(=O)c1cccnc1`, 86.3%.
With `COc1cccc(/C=C2\SC(=S)N(CCCC(=O)N3CCOCC3)C2=O)c1`, the binding (percent of control) is 99.8%.
With `Cc1nc(-c2ccc(Cl)cc2)sc1C(=O)NN` the figure was 110%; with `Cc1ccc(O/C=C2\OC(=O)c3ccccc32)cc1`, 80.4% (active); with `O=C(O)C#Cc1cccc2ccccc12`, 97.7%.
For `O=C(O)c1cc2ccccc2c(=O)s1`, the binding (percent of control) was 53.2% (active).
The figure for `c1ccc(Cn2nnc3c(NCC4CC4)ncnc32)cc1` is 101%; for `O=C(Cc1cccs1)Nc1nnc(C2CC2)s1` it is 125%; for `Cc1cccc(C(=O)C(O)(c2ccccc2)C2CCCCC2=O)c1` (stereo unspecified) it is 106%.
With `Cc1ccc(-c2nc(C#N)c(NCCCn3ccnc3)o2)cc1` the figure was 66.2% (active); with `CCN(CC)C(=O)C1=C(C)N(Cc2ccc(OC)cc2)C(=O)C(CC(=O)NCCCCc2ccccc2)C1` (stereo unspecified), 109%.
The figure for `Cc1ccc(NC(=O)c2cc3ccccc3o2)cc1` is 110%.
With `COc1ccc(N2C(=O)CC(Sc3n[nH]c(-c4ccc(C)cc4)n3)C2=O)cc1` (stereo unspecified), the binding (percent of control) was 85.3%.
The figure for `COc1ccc(CCC(=O)N2CCN(S(=O)(=O)c3ccc(OC)cc3)CC2)cc1` is 96.6%.
With `CCc1noc(C)c1C(=O)OCC(=O)c1ccc(NC(=O)CC(C)C)cc1` the figure was 106%.
Take `O=C(CCCN1C(=O)C(c2ccccc2)Oc2cccnc21)Nc1ccccc1Br` (stereo unspecified): the binding (percent of control) was 105%.
For the molecule `Cc1ccc(C(=O)N[C@H](C(=O)N2CCN(c3ncccn3)CC2)C(C)C)cc1`, the binding (percent of control) was 96.6%.
With `COc1ccc(C=C2CCC3C(CCCC34OCCO4)C2=O)cc1` (stereo unspecified) the figure was 104%.
